# Laboratory results taken from PubChem BioAssay (NCATS).
# Inconclusive results are not listed. A call without a number means that no potency is given here. Activity calls are given as the source filed them. Unless noted, calls follow the shape of the dose curve; as a rule, active = well fitted curve in the direction sought with a large enough effect; inconclusive = small, poorly fitted or top-dose-only effect, or another doubt; inactive = no such curve, though single readings can be large; an effect the other way counts as inactive or inconclusive.
# Legend:
# [1] = qHTS Assay for Identifying Gametocytocidal Compounds (AID 743244); also: potency is read from the fitted curve at half-maximal effect;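 as to max response: actives lower the fluorescent signal which means gametocytes are killed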; conditions: P. falciparum 3D7 stage III-V gametocytes, alamarBlue, 72 h; max response: stronger effect = lower value
# Method in brief: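 Viability read-out was resazurin reduction (alamarBlue, 24 h) measured at Ex 525/Em 598 nm. Beforehand, late-stage (III-V) 3D7 P. falciparum gametocytes at 20,000 cells/well were incubated with compound 72 h at 37C under 5% CO2.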
# [2] = qHTS profiling for inhibitors of Plasmodium falciparum (HB3) proliferation (AID 743324); conditions: Plasmodium falciparum HB3 blood-stage proliferation; at 28.7 µM (top of the series) unless noted
# Method in brief: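 P. falciparum HB3 grown in erythrocytes (0.3% parasitemia, 2.5% hematocrit final) with compound for 72 h at 37 C, 5% CO2. Parasite DNA detected by SYBR Green after saponin/triton lysis overnight; normalized to 0.29 uM artemisinin and DMSO.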
# [3] = qHTS profiling of the MIPE4 collection as inhibitors of Plasmodium falciparum (3D7) proliferation (AID 743344; call rule not given here); conditions: P. falciparum 3D7 in erythrocytes, SYBR Green DNA fluorescence, 72 h; at 28.5 µM (top of the series) unless noted
# Method in brief: (§1)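 Erythrocytes infected with P. falciparum (0.3% parasitemia, 2.5% hematocrit) incubated with compounds 72 h at 37 C, 5% CO2. Lysis with saponin/Triton buffer containing SYBR Green I, overnight at room temperature in the dark; DNA fluorescence (485/535 nm) normalised to 0.29 uM artemisinin and DMSO.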
# [4] = qHTS profiling of the MIPE4 collection as inhibitors of Plasmodium falciparum (DD2) proliferation (AID 743345; call rule not given here); conditions: P. falciparum Dd2 in erythrocytes, SYBR Green DNA, 72 h; at 28.5 µM (top of the series) unless noted
# Method in brief: as §1
# [5] = qHTS profiling of the MIPE4 collection as inhibitors of Plasmodium falciparum (DD2) proliferation (Rep 2) (AID 743346; call rule not given here); conditions: P. falciparum Dd2 in erythrocytes, SYBR Green DNA, 72 h; at 28.5 µM (top of the series) unless noted
# Method in brief: as §1
# [6] = qHTS profiling of the MIPE4 collection as inhibitors of Plasmodium falciparum (HB3) proliferation (AID 743347; call rule not given here); conditions: P. falciparum HB3 in erythrocytes, SYBR Green DNA, 72 h; at 28.5 µM (top of the series) unless noted
# Method in brief: as §1
# [7] = qHTS assay to identify small molecule inhibitors of chordoma cells - UCH-1 (AID 1259355); conditions: UCH-1 chordoma viability, CellTiter-Glo, 48 h, combination, with auranofin plus four topoisomerase inhibitors; series mostly up to 46.1 µM; also: nearly all actives have a fitted effect of over 55% in size; also: potency is read from the fitted curve at half-maximal effect
# Method in brief: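 Luminescent ATP read-out (CellTiter-Glo, 30min at room temperature) measured viability of UCH-1 cells exposed for 48hr to test drugs at 15 concentrations, co-dosed with a five-agent combination of auranofin, camptothecin, doxorubicin, rubitecan and topotecan.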
# [8] = qHTS assay to identify small molecule inhibitors of chordoma cells - UCH-2 (AID 1259356); conditions: UCH-2 chordoma viability, CellTiter-Glo ATP luminescence, 48 h; series mostly up to 46.1 µM
# [9] = qHTS assay for small molecule antagonists of the retinoid-related orphan receptor gamma (ROR-gamma) signaling pathway - cell viability counter screen (AID 720652; active = well fitted curve in the direction sought with a large enough effect in the repeat runs; an effect the other way counts as inactive or inconclusive;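 also: compound exposure lasted 16 hr before ATP read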); conditions: RORgamma reporter cell line viability counter screen; series mostly up to 92.2 µM
# Method in brief: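 Luminescence from CellTiter-Glo after 30 min at room temperature reported cellular ATP as the cytotoxicity measure. Cells were the CHO reporter line with doxycycline-induced ROR-gamma expression, exposed to compound for 16 hr at 37 C.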
# [10] = qHTS assay for small molecule agonists of the antioxidant response element (ARE) signaling pathway measured by Nrf2-dependant transcriptional activity - cell viability counter screen (AID 720653; active = well fitted curve in the direction sought with a large enough effect in the repeat runs; an effect the other way counts as inactive or inconclusive); conditions: ARE-bla HepG2 viability, CellTiter-Glo ATP luminescence, 16 h; stronger effect = lower value
# Method in brief: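 ARE-bla HepG2 cells (2,000/well) rested 5 hrs at 37C/5% CO2, then exposed to compounds in DMSO for 16 hrs. Viability was read in the same wells as intracellular ATP by luminescence, 30 min at room temperature after reagent addition.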
# [11] = qHTS assay for cell viability of HEK293 cells (AID 743288); conditions: ATP luminescence (CellTiter-Glo), 18 h, stronger effect = lower value; also: nearly all actives have a fitted effect of over 50% in size
# Method in brief: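 Parental HEK293 cells, 2,000 per well, preincubated at least 5 h at 37 C, then exposed to compounds in DMSO for 18 h at 37 C. Viability by CellTiter-Glo ATP luminescence after 30 min at room temperature.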
# [12] = qHTS assay for cell viability of the p53RE-bla HCT-116 cell line (AID 743292); conditions: p53RE-bla HCT-116 viability, ATP luminescence, 16 h; series mostly up to 95 µM; also: nearly all actives have a fitted effect of over 55% in size
# Method in brief: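 Viability of compound-treated p53RE-bla HCT-116 cells is taken from ATP-dependent luciferase luminescence. Treatment lasts 16 h at 37 C after a 5 h settling period; detection follows 30 min at room temperature.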
structure (smiles),measurement,setting,value
C[C@@H]1CCC2[C@@H](C)[C@@H](O)O[C@@H]3O[C@@]4(C)CC[C@@H]1[C@@]23OO4 (stereo partly drawn),Potency,[1],0.0469 µM (active)
same,"remaining proliferation (% of control), lower = more inhibition",[2],-0.144%
same,"parasite growth, % of DMSO control",[3],5.03%
same,"parasite growth remaining, % of DMSO control (lower = more inhibition)",[4],6.44%
same,"parasite growth, % of control (lower = inhibition)",[5],10.6%
same,"growth, % of control",[6],6.11%
same,Potency,[7],inactive
same,Potency,[8],inactive
CNC(C)[C@@H]1CC[C@@H](N)[C@@H](O[C@H]2[C@H](O)[C@@H](O[C@H]3OC[C@](C)(O)[C@H](NC)[C@H]3O)[C@H](N)C[C@@H]2N)O1 (stereo partly drawn),max response,[1],5.9% (inactive)
same,Potency,[7],inactive
same,Potency,[8],inactive
CC1(C)S[C@@H]2[C@H](NC(=O)C(N)c3ccccc3)C(=O)N2[C@H]1C(=O)OC1OC(=O)c2ccccc21 (stereo partly drawn),max response,[1],16.4% (inactive)
same,Potency,[7],inactive
same,Potency,[8],inactive
CC[N+](C)(C)Cc1ccccc1Br,max response,[1],2.98% (inactive)
same,Potency,[7],inactive
same,Potency,[8],inactive
CCCCCCCCCCCCCCCC(=O)OCC(COC(=O)CCCCCCCCCCCCCCC)OC(=O)CCCCCCCCCCCCCCC,max response,[1],4.37% (inactive)
same,Potency,[7],inactive
same,Potency,[8],inactive
CC1(C)S[C@@H]2[C@H](NC(=O)[C@@H](NC(=O)N3CCNC3=O)c3ccccc3)C(=O)N2[C@H]1C(=O)O,max response,[1],5.13% (inactive)
same,Potency,[7],inactive
same,Potency,[8],inactive
COC(=O)C1=C(C#N)NC(C)=C(C(=O)OC(C)C)C1c1cccc([N+](=O)[O-])c1 (stereo not drawn),max response,[1],13.2% (inactive)
same,Potency,[7],inactive
same,Potency,[8],inactive
CO/N=C(\C(=O)N[C@@H]1C(=O)N2C(C(=O)O)=C(CSc3cnns3)CS[C@H]12)c1csc(N)n1,max response,[1],2.82% (inactive)
same,Potency,[7],inactive
same,Potency,[8],inactive
COCC(=O)Nc1cc(Sc2ccccc2)ccc1N=C(NC(=O)OC)NC(=O)OC,max response,[1],-1.05% (inactive)
same,Potency,[7],inactive
same,Potency,[8],inactive
Cc1cn([C@H]2C[C@H](O)[C@@H](CO)O2)c(=O)[nH]c1=O,max response,[1],5.37% (inactive)
same,Potency,[7],inactive
same,Potency,[8],inactive
Cc1ccccc1OCC(O)CNCCOc1ccc(C(N)=O)cc1 (stereo not drawn),max response,[1],6.36% (inactive)
same,Potency,[7],inactive
same,Potency,[8],inactive
CCOC(=O)C1=C(C)NC(C)=C(C(=O)OCC)C1c1ccccc1C=CC(=O)OC(C)(C)C,"parasite growth, % of DMSO control",[3],6.3%
same,"parasite growth remaining, % of DMSO control (lower = more inhibition)",[4],7.86%
same,"parasite growth, % of control (lower = inhibition)",[5],19.9%
same,"growth, % of control",[6],11.8%
same,Potency,[7],inactive
same,Potency,[8],inactive
CC(C)(C)C(=O)OCOC(=O)[C@@H]1N2C(=O)[C@@H](N=CN3CCCCCC3)[C@H]2SC1(C)C,max response,[1],2.95% (inactive)
same,Potency,[7],inactive
COC(=O)CCC(=O)CN,max response,[1],-0.174% (inactive)
same,Potency,[7],inactive
same,Potency,[8],inactive
CCCCC(=O)N(Cc1ccc(-c2ccccc2-c2nn[nH]n2)cc1)[C@@H](C(=O)O)C(C)C,max response,[1],-5.58% (inactive)
same,Potency,[7],inactive
same,Potency,[8],inactive
CC(NNC(=O)c1ccccc1)c1ccccc1 (stereo not drawn),max response,[1],-2.82% (inactive)
same,Potency,[7],inactive
same,Potency,[8],inactive
O=C(Nc1ccc(Br)cc1)c1cc(Br)c(Br)s1,max response,[1],1.98% (inactive)
same,Potency,[7],inactive
same,Potency,[8],inactive
CNc1cc(OC)c(C(=O)N[C@H]2CCN(Cc3ccccc3)[C@H]2C)cc1Cl,max response,[1],-16.8% (inactive)
same,Potency,[7],inactive
same,Potency,[8],inactive
C#C[C@]1(O)CC[C@H]2[C@@H]3CCC4=CCCC[C@@H]4[C@H]3C(=C)C[C@@]21CC,max response,[1],-1.95% (inactive)
same,Potency,[7],inactive
same,Potency,[8],inactive
CCOc1ccc(N=Nc2ccc(N)cc2N)cc1,max response,[1],4.91% (inactive)
same,Potency,[7],inactive
same,Potency,[8],inactive
O=C(COc1ccc(Cl)cc1)OCCNC12CC3CC(CC(C3)C1)C2,max response,[1],-2.86% (inactive)
same,Potency,[7],inactive
same,Potency,[8],inactive
COC(=O)[C@H]1[C@H]2C[C@@H]3c4[nH]c5ccccc5c4CCN3C[C@H]2C[C@@H](OC(=O)c2cc(OC)c(OC)c(OC)c2)[C@@H]1OC,Potency,[1],8.91 µM (active)
same,Potency,[7],10 µM (active)
O=C1C(=O)c2ncccc2-c2cccnc21,Potency,[1],0.148 µM (active)
same,Potency,[8],inactive
CO[C@H](C(=O)[C@@H](O)[C@@H](C)O)C1Cc2cc3cc(O[C@H]4C[C@@H](O[C@H]5C[C@@H](O)[C@H](O)[C@@H](C)O5)[C@@H](O)[C@@H](C)O4)c(C)c(O)c3c(O)c2C(=O)[C@H]1O[C@H]1C[C@@H](O[C@H]2C[C@@H](O[C@H]3C[C@](C)(O)[C@H](O)[C@@H](C)O3)[C@H](O)[C@@H](C)O2)[C@H](O)[C@@H](C)O1 (stereo partly drawn),Potency,[8],inactive
O=C(O)CCC(=O)C(=O)O,outcome,[9],inactive
same,max response,[10],-1.5% (inactive)
same,max response,[1],11.5% (inactive)
same,max response,[11],2.53% (inactive)
same,outcome,[12],inactive
same,Potency,[8],inactive
CCOC(=O)O[C@]1(C(=O)COC(=O)CC)CC[C@H]2[C@@H]3CCC4=CC(=O)C=C[C@]4(C)[C@H]3[C@@H](O)C[C@@]21C,max response,[1],11.8% (inactive)
same,Potency,[8],inactive
